A selection: hits, their analogues and other compounds. The true share with any hit is near 2.4%.
TDP1 block – blocks human tyrosyl-DNA phosphodiesterase 1 | Q9NUW8 | recombinant TDP1, AlphaScreen DNA substrate cleavage | Potency, µM (doses to about 130 µM), actives largely listed as inhibitors | 350,000 tested, 0.28% active; note: nearly all actives have a fitted effect of over 40% in size
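Here, a 5' biotin and 3' phosphotyrosine-FITC DNA oligonucleotide reports Tdp1 activity: intact substrate bridges AlphaScreen beads, while cleavage leaves a 3' phosphate and drops signal. All incubations at room temperature.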
Pol eta inh-1 – DNA polymerase eta (human) inhibition; Q9Y253; recombinant Pol eta, fluorescent DNA replication assay; Potency, µM (doses to about 114 µM), actives largely listed as inhibitors; 390,000 tested, 1.2% active
Target sequence (Q9Y253 whole entry, looked up): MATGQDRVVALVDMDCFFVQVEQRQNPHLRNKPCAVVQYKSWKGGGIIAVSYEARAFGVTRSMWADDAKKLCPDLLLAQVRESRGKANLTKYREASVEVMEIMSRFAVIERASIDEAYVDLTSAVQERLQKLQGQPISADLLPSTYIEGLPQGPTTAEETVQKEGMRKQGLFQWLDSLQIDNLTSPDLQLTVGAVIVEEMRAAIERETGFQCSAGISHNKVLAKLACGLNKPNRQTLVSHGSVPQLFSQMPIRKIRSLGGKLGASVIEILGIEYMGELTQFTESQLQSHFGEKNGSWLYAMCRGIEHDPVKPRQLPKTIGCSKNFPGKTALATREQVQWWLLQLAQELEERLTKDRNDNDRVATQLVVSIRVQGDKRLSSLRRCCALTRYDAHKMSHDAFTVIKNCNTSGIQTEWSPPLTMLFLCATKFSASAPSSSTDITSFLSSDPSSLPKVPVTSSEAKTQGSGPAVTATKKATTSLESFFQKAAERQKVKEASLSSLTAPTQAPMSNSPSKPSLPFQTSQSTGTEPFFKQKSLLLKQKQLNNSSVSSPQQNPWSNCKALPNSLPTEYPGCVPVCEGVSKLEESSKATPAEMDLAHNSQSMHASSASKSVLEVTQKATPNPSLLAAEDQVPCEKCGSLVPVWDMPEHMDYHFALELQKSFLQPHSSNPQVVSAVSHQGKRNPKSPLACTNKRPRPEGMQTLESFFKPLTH
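Pol eta (10 nM) was preincubated with compounds for 15 min at room temperature, after which fluorescent replication substrate (50 nM final) was added to start the reaction. Fluorescence was read kinetically at 0 and 10 min.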
FEN1 inh – inhibitors of human flap endonuclease 1; Recombinant FEN1 flap cleavage, fluorescence, 15 min; Potency, µM (series often up to 114 µM), usual class: inhibitors; 390,000 tested, 0.35% active; note: nearly all actives have a fitted effect of over 65% in size
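FEN1 at 10 nM, compound pretreatment for 15 min (room temperature), 50 nM final substrate to initiate; endpoint reads at 0 and 15 min; DMSO-only plates used as vehicle background.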
Pol kappa inh-1 – blocks human DNA polymerase kappa activity; purified Pol kappa, fluorescent DNA synthesis assay, 10 min; Potency, µM (series often up to 107 µM), most hits filed as inhibitors; 400,000 tested, 0.53% active; AID 588579
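Here, compound and 10 nM enzyme are combined for 15 min at room temperature; adding 50 nM substrate (final) starts DNA synthesis, tracked by fluorescence at 0 and 10 min against buffer-only wells.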
Pol beta inh – DNA polymerase beta (human) inhibition; 340,000 tested, 1.3% active; Potency, µM (titrated, usually from 114 µM), usual class: inhibitors; Pol beta primer extension/strand displacement, fluorescence kinetic
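Kinetic readout of DNA synthesis with strand displacement by Pol beta. Compound and 10 nM enzyme sit 15 min at room temperature; 50 nM substrate starts the reaction, read immediately and at 10 min.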
POLI inh – blocks human DNA polymerase iota activity; Q9UNA4; Pol iota fluorescent replication assay, 10 min; Potency, µM (top dose mostly 115 µM), usual class: inhibitors; 390,000 tested, 1% active; AID 588590
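Fluorescent replication assay read twice, at 0 min and 10 min after adding 50 nM (final) substrate. Enzyme (10 nM) and compounds were first incubated 15 min at room temperature; enzyme-free buffer wells were negative controls.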
GALK confirm – confirmation of human galactokinase (GALK) inhibitors. shares compounds with Pol eta inh-1. 150 tested, 70% active. Potency, µM (highest dose often 115 µM), usual class: inhibitors. purified GALK, Kinase-Glo ATP depletion luminescence
Redox cycling – redox cycling activity in phenol red-HRP assay. shares compounds with Pol eta inh-1. Phenol red-HRP H2O2 redox cycling, absorbance 600 nm. Potency, µM (top dose mostly 115 µM), usual class: inhibitors. 150 tested, 40% active
HEK293 tox – reduces HEK-293 cell viability in GALK counter-screen | shares compounds with Pol eta inh-1 | HEK-293 viability, ATP luminescence (CellTiter-Glo), 24/48 h | Potency, µM (titrated, usually from 46.1 µM), actives largely listed as inhibitors | 170 tested, 10% active
Pol kappa inh-2 – Pol kappa (human) inhibition, cherry-pick confirmation; shares compounds with Pol eta inh-1; Potency, µM, actives largely listed as inhibitors; 920 tested, 76% active; purified Pol-kappa, fluorescent strand-displacement substrate
Pol eta inh-2 – Pol eta (human) inhibition, cherry-pick confirmation; shares compounds with Pol eta inh-1; Pol eta primer extension, TAMRA/BHQ fluorescence, 10 min; Potency, µM, most hits filed as inhibitors; 2,600 tested, 64% active; AID 720502
Numbers stand for hits; n = inactive; u = inconclusive; x = no result given; ! = not active in a repeat; [ ] = dose if it differs, or a comment. Calls come from the whole dose curve; as a rule, active = well fitted curve in the direction sought with a large enough effect; inconclusive = small, poorly fitted or top-dose-only effect, or another doubt; inactive = no such curve, though single readings can be large; an effect the other way counts as inactive or inconclusive.

SMILES	TDP1 block	Pol eta inh-1	FEN1 inh	Pol kappa inh-1	Pol beta inh	POLI inh	Pol eta inh-2	others
C=CCc1ccccc1OCCSc1nc(-c2ccc(C(C)(C)C)cc2)nc2cc(=O)[nH]n12	n	u	u	n	40µM	u	76
O=C(c1ccc2c(c1)N(Cc1cccc(F)c1)C(=O)c1ccccc1S2)N1CCCC1	n	79µM	n	n	40µM	79µM	u	Pol kappa inh-2=u
O=Cc1ccc(-c2ccccc2C(=O)O)o1	n	n	n	n	u	n	x
CCCCn1c(N)c(-c2nc3ccccc3s2)c2c([N+](=O)[O-])nn(C)c(=O)c21	n	n	n	n	n	n	x
c1nc(NCCc2cnc[nH]2)c2ccc(-c3ccc4c(c3)OCO4)cc2n1	n	x	x	x	x	x	x
CCN(CCCCN1C(=O)c2ccccc2C1=O)c1ccc2c(c1)C(=O)N(C)C2=O	x	50.1µM	n	u	n	15.8µM	u
CCCCC(=O)OC1CCC2C3CCc4cc(O)ccc4C3CC[C@]12C (stereo not given in full)	n	x	x	u	x	x	x
COc1ccc(/C=N/NC(=O)CCC(=O)Nc2ccccc2)cc1OC	n	n	n	n	u	u	x
CCc1ccc(NC(=O)Cn2c(=O)n(Cc3ccc(C)cc3)c(=O)c3cccnc32)cc1	n	n	n	n	n	n	x
CCN1C(=O)C(=Cc2cccc(OC)c2Oc2ccc([N+](=O)[O-])cc2[N+](=O)[O-])SC1=S	x	n	n	n	n	n	x
CC(=O)NC(Cc1ccc(Cl)cc1)C(=O)NCC(N)C(=O)c1ccccc1 (stereo not given)	x	x	n	n	x	n	x
Cc1ccc(CNC(=O)CSc2nc(=O)n3ccc(C)cc3n2)cc1	x	28µM	x	x	x	x	u
CCOC(=O)/C=C/C(=O)Nc1ccc(S(=O)(=O)Nc2nccs2)cc1	x	44.7µM	n	n	n	25.1µM	u
NNC(=O)c1cc2c(ccc3ccccc32)o1	n	n	n	n	n	n	x
C=CC1=C(C(=O)O)N2C(=O)C(NC(=O)Cc3ccccc3)C2SC1 (stereo not given)	x	22µM	n	79µM	u	13µM	67
CC1(C)CC(=O)C2=C(C1)NC(Nc1nc3ccccc3o1)=NC21CCCC1	n	n	n	n	n	n	x	GALK confirm=u;Redox cycling=n;HEK293 tox=n
COCCN(C(=O)COC(=O)Cc1coc2cc3c(cc12)CCC3)c1c(N)n(Cc2ccccc2)c(=O)[nH]c1=O	13µM	20µM	n	u	x	28µM	76
O=C(COC(=O)c1cc(-c2ccco2)nc2ccccc12)NCc1ccccc1	n	u	n	n	u	u	x
COc1cc(CCc2ccccc2)c(C(=O)O)c(O)c1CC=C(C)C	x	n	u	n	x	n	x
CCOc1ccc(Cc2c(C)[nH]c3ccc(C(=O)O)cc3c2=S)cc1	n	50µM	n	u	u	u	u
O=C(CN1C(=O)S/C(=C\c2cccn2-c2ccc(C(=O)O)cc2)C1=O)Nc1ccc(F)cc1	x	x	x	x	x	x	30
COc1cc(Cl)c(C)cc1NC(=O)c1ccc2c(SCC(=O)O)c3c(nc2c1)CCCC3	n	50µM!	n	n	20µM!	n	u	Pol kappa inh-2=75
COCCCNc1oc(/C=C/c2cc(OC)c(OC)c(OC)c2)nc1C#N	n	n	n	n	n	n	x
CC(=O)Nc1c(O)nc(SCC(=O)Nc2nnc(SCc3ccccc3)s2)[nH]c1=O	n	35µM	u	u	n	25µM	u
CC(=O)c1ccc(S(=O)(=O)Nc2ccc(-n3cnnn3)cc2)cc1	n	32µM	n	n	x	40µM	u
SMILES	TDP1 block	Pol eta inh-1	FEN1 inh	Pol kappa inh-1	Pol beta inh	POLI inh	Pol eta inh-2	others
Cc1oc(-c2ccccc2Cl)nc1CS(=O)(=O)CC(=O)NC(C)CCc1ccccc1 (stereo not given)	n	n	u	n	n	u	x
Cc1oc(-c2cccc(Br)c2)nc1CSc1nc2ncccc2[nH]1	n	n	n	n	n	n	x
O=C(Nc1sc2c(c1C(=O)O)CCC2)c1ccccc1	x	13µM	n	u	20µM	u	76
COc1ccc(-c2nc3nc(C)cc(Nc4cccc(C(F)(F)F)c4)n3n2)cc1	x	u	n	n	u	n	x	Pol kappa inh-2=19
O=C1/C(=C/c2ccsc2)CC/C1=C\c1cccs1	x	x	x	n	x	x	x
COc1ccc2c(c1)c(=O)oc1c(C)c(OC(C)C(=O)N[C@@H](Cc3c[nH]c4ccc(O)cc34)C(=O)O)ccc12 (stereo not given in full)	x	20µM	n	u	u	u	48
CCCCN(CCCC)c1ccc(Cn2ccc3ccccc32)cc1	x	x	n	n	x	n	x
Cc1cc(C2(c3ccc(O)c(C)c3)OC(=O)c3ccccc32)ccc1O	x	u	n	n	35µM	u	u
N#C/C(=C\c1ccccc1OCc1ccc(C(=O)O)cc1)c1ccccc1	n	n	n	n	n	n	x
O=C(c1ccc(Cl)c(S(=O)(=O)N2CCc3ccccc3C2)c1)N1CCN(c2ccccc2)CC1	n	n	n	n	n	n	x
O=C(/C=C\c1ccco1)NC(=S)Nc1ccccc1O	n	22.4µM	n	u	56.2µM	u	u

Screens from PubChem BioAssay.
